The nature of this assay: Confirmation Concentration-Response Assay for Epigenetic Modulators. As to conditions: murine C127i cells, silenced GFP reporter derepression, imaging. The text has this: NIH Molecular Libraries Screening Centers Network [MLSCN] NIH Chemical Genomics Center [NCGC] MLSCN Grant: 1 X01 MH079860-01 Assay Provider: Elisabeth D. Martinez, University of Texas SW Medical Center NCGC Assay Overview: The Locus Derepression assay detects the derepression of a GFP reporter that is stably integrated in a region of the genome of murine c127i mammary cells that is presumably silenced. GFP transcription in this construct is controlled by a CMV promoter, which normally is strong and constitutively active. However, this line was selected for lack of constitutive expression of the GFP protein. GFP production can be induced by incubating the cells with histone deacetylase or DNA methyltransferase inhibitors. Compounds that cause derepression of the locus to express GFP are identified by enumerating GFP positive cells using a laser-scanning microplate cytometer.
NCGC Assay Protocol Summary: Two hundred and fifty cells in 5 uL per well were dispensed into black, clear-bottom 1536-well plates. Twenty-three nL compound was transferred to the assay plate and cells were incubated 30 hours at 37 C. […]

The source made the active and inactive calls. The call rests on the fitted dose curve; in most records, active means well fitted activation curve with a large enough effect; inactive means flat fitted curve, though single readings scatter.

Regarding `CN1CSC(=S)N(C)C1`, the Potency was 7.95 µM (active).

The values above are taken from PubChem BioAssay AID890 (National Center for Advancing Translational Sciences (NCATS), 2007).
